BoNT A protease: blocks Botulinum neurotoxin A light chain protease. multiplex microsphere protease substrate cleavage, flow cytometry. 360,000 compounds, 0.17% hits. inhibition, % at 10 µM
Mtb FBA inh: inhibitors of M. tuberculosis fructose-bisphosphate aldolase; purified M. tuberculosis FBA, fluorescence read-out; inhibition, % at 1 µM; 360,000 compounds, 2.3% hits; in the data active = inhibition above about 27%
Target sequence (P9WQA3 whole entry, looked up): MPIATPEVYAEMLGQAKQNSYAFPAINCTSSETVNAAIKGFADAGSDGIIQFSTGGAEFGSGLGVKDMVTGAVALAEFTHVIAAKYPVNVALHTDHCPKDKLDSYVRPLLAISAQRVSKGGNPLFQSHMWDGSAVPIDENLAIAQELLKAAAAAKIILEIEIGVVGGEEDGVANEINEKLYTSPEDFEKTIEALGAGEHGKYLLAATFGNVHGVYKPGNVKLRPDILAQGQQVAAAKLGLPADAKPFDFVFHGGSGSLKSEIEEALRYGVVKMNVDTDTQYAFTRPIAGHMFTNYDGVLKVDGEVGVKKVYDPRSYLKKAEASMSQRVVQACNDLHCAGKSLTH
GDH-TPI counter-1: GDH-TPI coupled enzyme inhibition counter-screen | GDH-TPI coupled enzyme counterscreen, NADH absorbance | inhibition, % at 4.8 µM | 360,000 compounds, 1.2% hits; in the data active = inhibition above about 30%
BoNT F protease: BoNT F light chain protease inhibition; Multiplex microsphere protease cleavage assay, flow cytometry; inhibition, % at 10 µM; 360,000 compounds, 0.22% hits; AID 588497; in the data active = inhibition above about 35%, passing the limit was not always enough; inconclusive = no clear call, values can overlap the other calls
Autofluor counter: counter-screen for toxin protease inhibitors: compound fluorescence; 360,000 compounds, 3.1% hits; fluorescence intensity (concentration not given with the values); compound autofluorescence counterscreen, microsphere flow cytometry; active compounds read high; in the data active = fluorescence intensity above about 16000; inconclusive = no clear call, values can overlap the other calls
Anthrax LF inh2: inhibitors of Bacillus anthracis lethal factor protease | inhibition, % at 10 µM | multiplex microsphere protease cleavage assay, LF | 360,000 compounds, 0.12% hits | P15917
Mtb FBA confirm: Mtb FBA inhibition, confirmed | shares compounds with Mtb FBA inh | purified M. tuberculosis FBA, fluorescence read-out | inhibition, % at 1 µM | 5,600 compounds, 78% hits; in the data active = inhibition above about 27%
GDH-TPI counter-2: GDH-TPI inhibition counter-screen for FBA inhibitors. shares compounds with Mtb FBA inh. GDH-TPI coupled enzyme counterscreen, fluorescence. inhibition, % at 1 µM. 5,600 compounds, 81% hits; in the data active = inhibition above about 10%
GDH-TPI DR: inhibits GDH-TPI coupling enzymes in dose response. shares compounds with Mtb FBA inh. GDH-TPI coupled enzyme assay, fluorescence, artifact counterscreen. IC50, µM. 170 compounds, 79% hits; call rule not given here
Large screens that a line does not name were inactive (follow-up assays come after a bar, where shown). Compounds with a hit are over-represented: about 6.7% of the library has one in this group of screens. Cut-off read from the data, not from the text of the source, unless noted: active = inhibition above about 30%; inconclusive = no clear call, values can overlap the other calls; inactive = below that.

CCCC(C(=O)NCCC(C)C)N(Cc1ccc(F)cc1)C(=O)c1snc(C(N)=O)c1N (stereo unspecified)	BoNT F protease inconclusive
CCCc1nc2c(C)cc(Br)cn2c1Cc1ccsc1	none (no result: GDH-TPI counter-1)
Cc1cc(N2CCN(C)CC2)nc2ccc(NC(=O)CCC(=O)NCc3ccco3)cc12	Mtb FBA inh 31.9 | Mtb FBA confirm 68.3 | GDH-TPI counter-2 69.4
CC1Cc2ccccc2N1C(=O)CSc1nnnn1-c1ccc2c(c1)OCCO2 (stereo unspecified)	none
COc1ccc(/C=N/NC(=O)c2cc(-c3cccn3C)n[nH]2)cc1OC	none
CCCC(=O)Nc1c(-c2ccc(OC)cc2)c(=O)c2ccccc2n1C	Mtb FBA inh 28 | Mtb FBA confirm inactive | GDH-TPI counter-2 inactive
c1ccc(-c2nc(NCC3CC3)nc3ccsc23)cc1	Mtb FBA inh 42 | Mtb FBA confirm 138 | GDH-TPI counter-2 97
CCCCc1c(C)c2ccc(OCC(C)=O)cc2oc1=O	Mtb FBA inh 72 | Mtb FBA confirm inactive | GDH-TPI counter-2 inactive
COc1ccc(N2CC2c2ccncc2)cc1 (stereo unspecified)	none
CN1CCN(C(=O)COc2ccc(S(=O)(=O)NC3CCCCC3)cc2Cl)CC1	none
O=C(Cc1ccccc1)Nc1ccc(-c2nnc(-c3ccco3)o2)cc1	Mtb FBA inh 50.6 | Mtb FBA confirm active | GDH-TPI counter-2 151.3
CCN1/C(=C/C(C)=O)Sc2ccc(OC)cc21	none
COc1cccc(N(C(C)=O)C2=NCCCS2)c1	none
CCOc1ccc2oc(-c3ccccc3)c(C(N)=O)c2c1	Mtb FBA inh 68.9 | Mtb FBA confirm active | GDH-TPI counter-2 198.7
CCCCNc1c(-c2ccc(SC(C)CC)c(OC)c2)nc2ccc(C)cn12 (stereo unspecified)	Mtb FBA inh 47.6 | Mtb FBA confirm 35.3 | GDH-TPI counter-2 26.6
Cn1c(CCN2CCN(c3ccccn3)CC2)nc2cc(NS(=O)(=O)c3ccccc3)ccc21	none
CCOc1ccccc1NC(=O)c1cc2ccccc2o1	none
CCc1cc(=O)oc2cc(C)cc(OC(C)C(=O)NCCCN3CCCC3=O)c12 (stereo unspecified)	Mtb FBA inh 87 | Mtb FBA confirm inactive | GDH-TPI counter-2 inactive
Cc1cc(C)nc(NC(=O)c2c(C(=O)O)noc2C)n1	none
CC(C)(C)OC(=O)[C@H](Cc1ccccc1)NC(=O)c1nc[nH]c1C(=O)N1CCN(C(=O)OC(C)(C)C)CC1	none
O=C(O)c1ccc(-c2nc(-c3ccccc3)c(-c3cccs3)[nH]2)cc1	Mtb FBA inh 47 | Mtb FBA confirm 75 | GDH-TPI counter-2 54
Cc1ccc(SCC(=O)OC(C)C(=O)Nc2ccc(S(N)(=O)=O)cc2)cc1C (stereo unspecified)	Autofluor counter inconclusive
CCOC(=O)CSc1nnc(-c2ccc(S(=O)(=O)NCc3cccs3)cc2)o1	none
C=C(C)CN(CC)C(=O)CN1C(=O)NC2(CCCc3ccccc32)C1=O (stereo unspecified)	Mtb FBA inh 62.9 | Mtb FBA confirm 100.7 | GDH-TPI counter-2 85.4
CN(C(=O)CSc1nnc(-c2ccco2)n1N)C1CCCCC1	none
O=C(c1ccc(F)cc1)C(C(=O)N1CCCCC1)n1ccccc1=O (stereo unspecified)	none
COc1ccc(NC(=O)CN2C(=O)NC(CC(C)C)C2=O)cc1S(=O)(=O)N1CCOCC1 (stereo unspecified)	none
CC1(C)CC(=O)C2=C(C1)c1c(ccc3ncccc13)NC2c1cccs1 (stereo unspecified)	none
CC1(C)OC(=O)N(Cc2ccco2)C1(C)O (stereo unspecified)	none
COc1ccc2c(c1)cc(C(=O)N[C@@H](Cc1ccccc1)C(=O)N[C@@H](C)C(=O)O)n2C	Mtb FBA inh 59.0 | Mtb FBA confirm 31.4 | GDH-TPI counter-2 inactive | GDH-TPI DR 2.45
CN(c1ccccc1)S(=O)(=O)c1cccc(NC(=O)CN2C(=O)NC3(CCCCC3)C2=O)c1	Mtb FBA inh 38 | Mtb FBA confirm 88 | GDH-TPI counter-2 52
CC1(C)Cc2c(c(-c3ccco3)nc3sc4c(NCCN5CCOCC5)ncnc4c23)CO1	Mtb FBA inh 27.4, GDH-TPI counter-1 34.5 | Mtb FBA confirm inactive | GDH-TPI counter-2 inactive
CCCCn1c(-c2cccc(Br)c2)nc2cc3[nH]c(=O)c(C(C)C)nc3cc21	Mtb FBA inh 34.0 | Mtb FBA confirm inactive | GDH-TPI counter-2 inactive
COc1ccc(C(=O)Nc2nc3c(s2)Cc2cc(OC)ccc2-3)cc1	none
C=CCNC(=O)C1CCN(c2nc(C)cc(-c3ccccc3)n2)CC1	Mtb FBA inh 33 | Mtb FBA confirm inactive | GDH-TPI counter-2 inactive
CC1(C)Cc2nc3sc4c(N(CCO)CCO)nnnc4c3cc2CO1	Mtb FBA inh 36 | Mtb FBA confirm active | GDH-TPI counter-2 188
c1ccc2c(NCC3CCCO3)nc(N3CCOCC3)nc2c1 (stereo unspecified)	Mtb FBA inh 64 | Mtb FBA confirm 176 | GDH-TPI counter-2 132
c1cncc(C2Nc3ccccc3-c3nc4ccccc4n32)c1 (stereo unspecified)	Mtb FBA inh 36 | Mtb FBA confirm 115 | GDH-TPI counter-2 92
CCCCNc1c(-c2ccc(-c3ccc(OC)cc3)c(OC)c2)nc2ccccn12	Mtb FBA inh 72.8 | Mtb FBA confirm 82.3 | GDH-TPI counter-2 59.3
Cc1c(C(=O)N2CCC3(CC2)OCCO3)oc2ccc(S(=O)(=O)N3CCOCC3)cc12	none
O=c1[nH]c2ccccc2nc1N1CCOCC1	none
O=C(O)CCC(=O)NN1C(=O)c2ccccc2NC1c1ccc(F)cc1 (stereo unspecified)	Mtb FBA inh 40.0 | Mtb FBA confirm 126.6 | GDH-TPI counter-2 95.1
N#CCc1nn2c(-c3ccccc3)ccnc2c1C#N	Mtb FBA inh 69 | Mtb FBA confirm 121 | GDH-TPI counter-2 91
Cc1cccc(CNC(=O)c2ccc3c(c2)N(C)CCS3)c1	Mtb FBA inh 56 | Mtb FBA confirm 34 | GDH-TPI counter-2 38
COc1c2ccoc2nc2c(OC)cccc12	Mtb FBA inh 55 | Mtb FBA confirm 113 | GDH-TPI counter-2 97
Cc1c(C)c2ccc(OCC(=O)c3ccccc3)cc2oc1=O	none
CCc1ccc(NC(=O)NNC(=O)c2ccc3ccccc3c2O)cc1	Mtb FBA inh 36 | Mtb FBA confirm active | GDH-TPI counter-2 190
CCOc1ccc2oc(C(=O)OCC(=O)NC3CCCC3)c(C)c2c1	Mtb FBA inh 31.2 | Mtb FBA confirm inactive | GDH-TPI counter-2 inactive | GDH-TPI DR 6.68
NC(=O)NC(=O)COC(=O)CCCc1c[nH]c2ccccc12	none
O=C(O)c1cn(-c2ccccc2)nc1-c1ccncc1	none
Cc1cc(N2CCN(C)CC2)nc2ccc(NC(=S)N3CCN(c4ccc(Cl)cc4)CC3)cc12	Mtb FBA inh 27.1 | Mtb FBA confirm 134.9 | GDH-TPI counter-2 127.8
COc1cc(C=Nc2ccccc2C(=O)Nc2ccccc2)cc(OC)c1OC	Mtb FBA inh 51 | Mtb FBA confirm active | GDH-TPI counter-2 active
COc1ccc(-c2cn3cccnc3n2)cc1NC(=O)c1ccc(Br)o1	Mtb FBA inh 30, Autofluor counter 20830 | Mtb FBA confirm inactive | GDH-TPI counter-2 inactive

Screening results (PubChem BioAssay)
